# Results filed as inconclusive are left out. A number with no mark means an inactive call. Calls come from the whole dose curve; as a rule, active = well fitted inhibition curve with a large enough effect; inconclusive = small, poorly fitted or top-dose-only effect; inactive = flat fitted curve, though single readings scatter.
# Test system: HEK293
# Experiment: Cytotoxic Profiling of Annotated Libraries Using Quantitative High-Throughput Screening (AID 1296008); note: nearly all actives have a fitted effect of over 60% in size
# Settings: Five cell lines viability, CellTiter-Glo ATP luminescence, 48-72 h; max response: active compounds read low
# From the text: Cell-based phenotypic screening is a commonly used approach to discover biological pathways, novel drug targets, chemical probes and high-quality hit-to-lead molecules. Many hits identified from high-throughput screening campaign are ruled out through a series of follow-up potency, selectivity/specificity, and cytotoxicity assays. Prioritization of molecules with little or no cytotoxicity for a more in-depth downstream evaluation influence the future direction of projects, so cytotoxicity profiling of the screening libraries at early stage is essential for increasing the likelihood of candidate success. […] For the annotated library, we also examined the primary targets and mechanistic pathways regularly associated with cell death. To our knowledge, this is the first study to use high-throughput screening to profile large libraries for cytotoxicity assessment in both normal and cancer cell lines. In summary, the results generated here constitutes a valuable resource for the scientific community and provides insight on identifying cytotoxic compounds with particular mechanisms of action, and prioritizing compounds with suitable cytotoxicity profile for further evaluation.
# A pintool (Kalypsys) was used to transfer 23 nL of compound solution to the 1536-well assay plates. After 48 or 72 hr incubation at 37 degree Celsius, 5% CO2 and 95% humidity, 2.5 uL of CellTiter-Glo (Promega) was dispensed into each well using a dispenser (Aspect Automation, St. Paul, MN) with solenoid valves (Lee Valves, Westbrook CT). Plates were left at room temperature for 10 min before imaging the ATP-coupled luminescence using a ViewLux microplate imager (PerkinElmer, Waltham, MA).
# % is set by controls: 0 for no effect and ±100 for the full control effect.
row,SMILES,max response [%]
1,COc1cc(/C=C/C(=O)O[C@H]2[C@H](O)[C@@H](CO)O[C@@]2(CO)O[C@H]2O[C@H](CO)[C@@H](O)[C@H](O)[C@H]2O)cc(OC)c1O,-9.27
2,CC1(C)CC=C(C#Cc2ccccc2)c2cc(/C=C/c3ccc(C(=O)O)cc3)ccc21,1.6
3,CC1(C)CC[C@]2(C(=O)O[C@@H]3O[C@H](CO)[C@@H](O)[C@H](O)[C@H]3O)CC[C@]3(C)C(=CCC4[C@@]5(C)CC[C@H](O[C@@H]6O[C@H](C(=O)O)[C@@H](O[C@@H]7O[C@H](CO)[C@@H](O)[C@H](O)[C@H]7O)[C@H](O)[C@H]6O)C(C)(C)C5CC[C@]43C)C2C1 (stereo not given in full),3.3
4,Cc1cc(CNC(=O)c2cc(C(=O)NCc3ccc(F)c(C)c3)ncn2)ccc1F,1.88
5,CC1=CCC[C@@H]2[C@@](C)(CCc3ccoc3)[C@H](C(=O)O)CC[C@@]12C,-0.612
6,C=C1C2CCC3CC2(CC(O)C2(O)C1CC(OC1OC(CO)C(O)C(O)C1O)C2(C)C)CC3(C)O (stereo not given),4.37
7,COc1ccc(/C=C/C(=O)O[C@@H]2[C@@H](OC(C)=O)[C@@H](OC(C)=O)[C@H](O[C@H]3[C@@H]4C=CO[C@@H](O[C@@H]5O[C@H](CO)[C@@H](O)[C@H](O)[C@H]5O)[C@@H]4[C@@]4(CO)O[C@@H]34)O[C@H]2C)cc1,-1.95
8,COc1cc(CO)ccc1O[C@@H]1O[C@H](CO)[C@@H](O)[C@H](O)[C@H]1O,-18.7
9,CC(C)C1C(OC(=O)/C=C/c2ccccc2)CC2(C)OC2CCC2(C)OC2C1O (stereo not given),-5.07
10,C/C1=C\CC[C@]2(C)O[C@H]2C(=O)c2c(C)coc2C1,-1.35
11,CC/C=C\CC1C(CC(=O)O)CCC1OC1OC(CO)C(O)C(O)C1O (stereo not given),0.263
12,CC(C)c1ccc2c(c1)CCC1[C@](C)(C(=O)O)CCC[C@]21C (stereo not given in full),2.37
13,CN1CCCC1Cc1c[nH]c2ccc(CCS(=O)(=O)c3ccccc3)cc12 (stereo not given),-7.1
14,COC(=O)c1cc(OC)cc(OC)c1C(=O)c1c(OC)cc2c(c1O)C1CCC(O)C(C)(O2)O1 (stereo not given),0.585
15,CC1(C)CC[C@]2(C(=O)O[C@@H]3O[C@H](CO)[C@@H](O)[C@H](O)[C@H]3O)CC[C@]3(C)C(=CCC4[C@@]5(C)C[C@@H](O)[C@H](O)[C@@](C)(CO)C5[C@H](O)C[C@]43C)C2[C@@H]1O (stereo not given in full),-12.5
16,CC1=CC2=C(C)C(=O)[C@](C)(O)[C@H](O)C2=CO1,3.6
17,CC(=O)OC12CC(C)C(O)C1/C=C(/COC1OC(CO)C(O)C(O)C1O)CCC1C(/C=C(\C)C2=O)C1(C)C (stereo not given),-3.67
18,CC1=CC23[C@H](C=C(C(=O)O)[C@@H]2COC(=O)[C@]3(O)CO)[C@@H]1C (stereo not given in full),2.57
19,CC1OC(OC2C(OC(=O)[C@]34CCC(C)(C)C[C@H]3C3=CCC5[C@@]6(C)CC[C@H](OC7OC(C(=O)O)C(O)C(O)C7O)C(C)(C)C6CC[C@@]5(C)[C@]3(C)CC4O)OC(CO)C2O)C(O)C(O)C1OC1OCC(O)C(O)C1O (stereo not given in full),-8.42
20,C=CC(C)(O)CCC1C(C)(O)CCC2C(C)(C)CCCC21C (stereo not given),-3.72

row,SMILES,max response [%]
1,COC(=O)C1=COC(O[C@@H]2O[C@H](CO)[C@@H](O)[C@H](O)[C@H]2O)C2C(C)C(=O)CC12 (stereo not given in full),-2
2,CC1=C(C(=O)OC2OC(COC3OC(CO)C(O)C(O)C3O)C(O)C(O)C2O)C(C)(C)CCC1 (stereo not given),1.47
3,C[C@]1(OC(=O)/C=C\c2ccc(O)cc2)C[C@@H](O)[C@]2(O)C=CO[C@@H](O[C@@H]3O[C@H](CO)[C@@H](O)[C@H](O)[C@H]3O)C12 (stereo not given in full),-4.97
4,CC(C)(CC(=O)N1CCCC1)NCC(=O)N1C[C@@H](F)C[C@H]1C#N,-0.937
5,C[C@@H]1O[C@@H](OC(=O)Cc2ccccc2)[C@H](O)[C@H](O)[C@H]1O,-2.15
6,COc1ccc(CC(=O)NCc2ccccc2-c2ccccc2C(=O)NCCc2cccnc2)cc1,-0.81
7,CC1=C2C(=O)C=C(CO[C@@H]3O[C@H](CO)[C@@H](O)[C@H](O)[C@H]3O)[C@@H]2[C@H]2OC(=O)[C@H](C)[C@@H]2[C@@H](O)C1,-50.9
8,C/C=C(\C)C(=O)OC[C@H]1O[C@H](O[C@H]2O[C@H](CO)[C@@H](O)[C@H](O)[C@H]2O[C@@H]2O[C@H](CO)[C@@H](O)[C@H](O)[C@H]2O)[C@H](O[C@@H]2O[C@H](CO)[C@@H](O)[C@H](O)[C@H]2O)[C@@H](O)[C@@H]1O,-1.76
9,O=C(OC[C@H]1O[C@@H](Oc2ccccc2CO)[C@H](O)[C@@H](O)[C@@H]1O)c1ccccc1,0.13
10,CC1CCC2(C(=O)O)CCC3(C)C(=CCC4C5(C)CCC(O)C(C)(C(=O)O)C5CCC43C)C2C1(C)O (stereo not given),-11.5
11,CCOc1ccc(-c2cc(NC(=O)c3c(F)cccc3F)c(C(=O)O)s2)cc1,1.07
12,C=C(C)[C@@H]1CC[C@]2(C)CC[C@]3(C)C(CCC4[C@@]5(C)CC[C@H](O)C(C)(C)C5CC[C@]43C)C12 (stereo not given in full),1.06
13,Cc1cc(C)c2nc(-c3ccccn3)cc(C(=O)Nc3ccc(S(=O)(=O)Nc4onc(C)c4C)cc3)c2c1,-20.7
14,CC(=O)N[C@H](Cc1c[nH]c2ccccc12)C(=O)OCc1cc(C(F)(F)F)cc(C(F)(F)F)c1,-2.25
15,CSC(=O)OCC1=C[C@@H]2OC(=O)C3=CO[C@@H](O[C@@H]4O[C@H](CO)[C@@H](O)[C@H](O)[C@H]4O)[C@H]1[C@@H]32,-0.187
16,CC1(C)C[C@@H]2[C@H](C1)[C@@]1(C)C[C@]13C(O)OC[C@]3(O)[C@H]2O (stereo not given in full),-0.838
17,COC(=O)C1=CO[C@@H](O[C@@H]2O[C@H](CO)[C@@H](O)[C@H](O)[C@H]2O)[C@@H]2[C@@H](CO)[C@@H](O)C(O)[C@H]12 (stereo not given in full),-5.81
18,C=C1CC[C@@]2(OC1)O[C@H]1CC3[C@@H]4CC=C5C[C@@H](O)C[C@@H](O[C@@H]6OC[C@H](O)[C@H](O)[C@H]6O[C@@H]6O[C@@H](C)[C@H](O)[C@@H](O)[C@H]6O)[C@]5(C)C4CC[C@]3(C)[C@H]1[C@@H]2C (stereo not given in full),-17.1
19,Cn1cc(CCn2cnc(-c3cnn(C)c3)c2-c2ccc(C#N)cc2)cn1,0.036
20,COC(=O)C1=CO[C@@H](O[C@@H]2O[C@H](CO)[C@@H](O)[C@H](O)[C@H]2O)[C@@H]2[C@@H](C)[C@@H](O)C(O)[C@H]12 (stereo not given in full),-12.7

# From PubChem BioAssay (NCATS)
